Consider 20 compounds from PubChem BioAssay.

Active and inactive are the calls of the source.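 How the source made its calls, unless noted: active means compounds whose cell count with miR-34 switched on is under 0.7 times the count with it off; inactive means the rest.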 Where a SMILES comes first, the peptide text is derived from it. The star is where a group is joined. Cbz = O=C(OCc1ccccc1)*; CH2F = FC*

A short description of assay [1]: sensitizers of A549 cells to miR-34 induction, primary screen, imaging, A549 dox-inducible miR-34, nuclei and caspase counts (AID 1347080). The following applies: A549 miR-34 inducible, Hoechst nuclei count, 48 h.
The nature of assay [2]: survival rescue of mitochondrial mutant cells in low glucose, primary screen, MELAS cybrids, Rieske KO mouse fibroblasts, CellTiter-Glo (AID 1508586;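 active means mean z-score across replicates of 1.96 or higher in either the MELAS or the Rieske mutant cell line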;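 further: z relative to plate mean and SD of compound and empty wells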). Background: In ATP-based viability assays light output follows the ATP content of the culture.
Setting [3] is: stronger effect = lower value, cell number ratio, induced over uninduced.
The mark [4] stands for this setting: measured here: relative caspase fold change +Dox/-Dox.
Setting [5] is: measured here: total cells with miR-34 induction, stronger effect = lower value.
Where [6] appears, read: measured here: total cells without miR-34 induction.
Setting [7] is: MELAS cybrid survival, CellTiter-Glo 48 h, stronger effect = higher value.
[8] abbreviates: Rieske KO mouse fibroblast survival, CellTiter-Glo 72 h.
Further: test concentration not given here.

`C=C1C(=O)OC2C=C(C)CCC=C(C)CCC12` (stereo not given): the fold change is 0.92 (inactive) in assay [1] (setting [3]) and 0.847 in assay [1] (setting [4]). The cell count was determined as 7130 in assay [1] (setting [5]) and 7760 in assay [1] (setting [6]). Also, the z-score in assay [2] (setting [7]) was -0.398 (inactive); in assay [2] (setting [8]) it was -0.0875.

Regarding `OCc1ccc(OC2OC(CO)C(O)C(O)C2O)cc1` (stereo not given), the fold change was 0.984 (inactive) in assay [1] (setting [3]) and 0.233 in assay [1] (setting [4]). Also, the cell count was 8280 in assay [1] (setting [5]) and 8420 in assay [1] (setting [6]). Besides, the values for the z-score in assay [2] (setting [7]) and in assay [2] (setting [8]) were -0.247 (inactive) and -0.122, respectively.

For the compound `OCC1OC(O[C@]2(CCl)OC(CCl)C(O)C2O)C(O)C(O)C1Cl` (stereo not given in full), the fold change was 0.895 (inactive) in assay [1] (setting [3]) and 0.674 in assay [1] (setting [4]). Further, the cell count in assay [1] (setting [5]) stood at 8040; in assay [1] (setting [6]) it was 8990. In addition, the figures for the z-score in assay [2] (setting [7]) and in assay [2] (setting [8]) were -0.278 (inactive) and -0.16, respectively.

As for `Cc1[nH]nc2ccc(-c3cncc(OCC(N)Cc4ccccc4)c3)cc12` (stereo not given), the fold change in assay [1] (setting [3]) was 1.1 (inactive); in assay [1] (setting [4]), 0.572. The cell count in assay [1] (setting [5]) was 1470; in assay [1] (setting [6]), 1330. In addition, the z-score in assay [2] (setting [7]) was 1.05 (inactive); in assay [2] (setting [8]), -3.52.

For the compound `O=C(CSc1nc2c(c(=O)n1-c1ccccc1)SCC2)Nc1ccc(-c2ccccc2)cn1`, the fold change in assay [1] (setting [3]) was 0.945 (inactive); in assay [1] (setting [4]), 0.349. For the same compound, the cell count in assay [1] (setting [5]) came out at 7310; in assay [1] (setting [6]), 7740. Further, the z-score in assay [2] (setting [7]) is -0.49 (inactive); in assay [2] (setting [8]), 0.404.

Take `COC(=O)CC(NC(=O)C(C)NC(=O)C(NC(=O)OCc1ccccc1)C(C)C)C(=O)CF` (stereo not drawn) (Cbz-Val-Ala-Asp(OMe)-CH2F; configuration not given here): the fold change in assay [1] (setting [3]) is 0.936 (inactive); in assay [1] (setting [4]), 0.758. Besides, the cell count worked out at 8620 in assay [1] (setting [5]) and 9210 in assay [1] (setting [6]). In addition, the z-score in assay [2] (setting [7]) was -0.172 (inactive); in assay [2] (setting [8]), -0.115.

In the case of `COC1C(=O)[C@]2(C)C(OC)C[C@H]3OC[C@@]3(OC(C)=O)[C@H]2C(OC(=O)c2ccccc2)[C@@]2(O)CC(OC(=O)C(O)C(NC(=O)OC(C)(C)C)c3ccccc3)C(C)=C1C2(C)C` (stereo not given in full), the fold change in assay [1] (setting [3]) was 1.03 (inactive); in assay [1] (setting [4]), 0.843. Also, the cell count in assay [1] (setting [5]) was 2690; in assay [1] (setting [6]), 2620. Further, the z-score is 1.6 (inactive) in assay [2] (setting [7]) and -0.148 in assay [2] (setting [8]).

As for `OCCOc1ccc(C(=C(CCCl)c2ccccc2)c2ccccc2)cc1`, the results for the fold change in assay [1] (setting [3]) and in assay [1] (setting [4]) were 0.979 (inactive) and 0.793, respectively. Also, the cell count in assay [1] (setting [5]) amounted to 9190; in assay [1] (setting [6]), 9380. Moreover, the results for the z-score in assay [2] (setting [7]) and in assay [2] (setting [8]) were -0.333 (inactive) and -0.092, respectively.

Consider `Cc1cc(N2CCOCC2)cc2[nH]c(-c3c(NCC(O)c4cccc(Cl)c4)cc[nH]c3=O)nc12` (stereo not given), for which the fold change is 1.08 (inactive) in assay [1] (setting [3]) and 0.775 in assay [1] (setting [4]). Besides, the results for the cell count in assay [1] (setting [5]) and in assay [1] (setting [6]) were 928 and 858, respectively. Moreover, the figures for the z-score in assay [2] (setting [7]) and in assay [2] (setting [8]) were -0.143 (inactive) and -0.73, respectively.

In the case of `CCC(=C(CC)c1ccc(O)cc1)c1ccc(O)cc1`, the values for the fold change in assay [1] (setting [3]) and in assay [1] (setting [4]) were 0.852 (inactive) and 1.22, respectively. Also, the cell count in assay [1] (setting [5]) came to 7280; in assay [1] (setting [6]), 8550. Moreover, the z-score in assay [2] (setting [7]) was -0.347 (inactive); in assay [2] (setting [8]) it was 0.452.

On to `O=C(NCCO)c1cccc(-c2cc(Nc3ccc(OC(F)(F)F)cc3)ncn2)c1`, for which the fold change in assay [1] (setting [3]) is 0.847 (inactive); in assay [1] (setting [4]), 0.626. The cell count in assay [1] (setting [5]) was found to be 7400; in assay [1] (setting [6]), 8740. Besides, the z-score in assay [2] (setting [7]) is -0.469 (inactive); in assay [2] (setting [8]), 0.943.

For `CCC(C)C(NC(=O)C(CCC(=O)O)NC(=O)C(CC(C)C)NC(=O)C1CN=C(C(N)C(C)C)S1)C(=O)NC1CCCCNC(=O)C(CC(N)=O)NC(=O)C(CC(=O)O)NC(=O)C(Cc2cnc[nH]2)NC(=O)C(Cc2ccccc2)NC(=O)C(C(C)CC)NC(=O)C(CCCN)NC1=O` (stereo not given), the fold change in assay [1] (setting [3]) was 1.05 (inactive); in assay [1] (setting [4]) it was 0.927. The cell count came out at 7610 in assay [1] (setting [5]) and 7240 in assay [1] (setting [6]). Besides, the results for the z-score in assay [2] (setting [7]) and in assay [2] (setting [8]) were -0.25 (inactive) and -0.261, respectively.

On to `O=C(C=Cc1ccc(O)cc1)c1ccc(O)cc1O`, for which the fold change was 0.99 (inactive) in assay [1] (setting [3]) and 0.784 in assay [1] (setting [4]). Also, the cell count in assay [1] (setting [5]) is 8890; in assay [1] (setting [6]) it was 8980. Further, the z-score in assay [2] (setting [7]) was -0.337 (inactive); in assay [2] (setting [8]) it was 0.414.

Take `CC1OC(O)C(O)C(O)C1O` (stereo not given): the figures for the fold change in assay [1] (setting [3]) and in assay [1] (setting [4]) were 0.984 (inactive) and 1, respectively. The cell count in assay [1] (setting [5]) is 7230; in assay [1] (setting [6]) it was 7350. Further, the z-score in assay [2] (setting [7]) was -0.0523 (inactive); in assay [2] (setting [8]), -0.0922.

In the case of `C[C@@]12CCC3=C4CCC(=O)C=C4CC[C@H]3[C@@H]1CC[C@@]2(O)CC#N`, the fold change is 0.908 (inactive) in assay [1] (setting [3]) and 0.868 in assay [1] (setting [4]). Further, the figures for the cell count in assay [1] (setting [5]) and in assay [1] (setting [6]) were 7270 and 8010, respectively. The z-score was -0.385 (inactive) in assay [2] (setting [7]) and 0.301 in assay [2] (setting [8]).

For the compound `C[C@]12CC[C@H]3c4ccc(OC(=O)c5ccccc5)cc4CC[C@H]3[C@@H]1CCC2O` (stereo not given in full), the values for the fold change in assay [1] (setting [3]) and in assay [1] (setting [4]) were 0.921 (inactive) and 0.673, respectively. Further, the cell count in assay [1] (setting [5]) stood at 8340; in assay [1] (setting [6]), 9050. The z-score was -0.15 (inactive) in assay [2] (setting [7]) and -0.151 in assay [2] (setting [8]).

Regarding `CCC1OC(=O)C(C)C(OC2C[C@@](C)(OC)C(O)C(C)O2)C(C)C(OC2OC(C)CC(N(C)C)C2O)[C@@](C)(O)CC(C)[C@@H]2NC(COCCOC)OC(C2C)[C@]1(C)O` (stereo not given in full), the fold change in assay [1] (setting [3]) was 0.923 (inactive); in assay [1] (setting [4]) it was 0.895. For the same compound, the cell count came to 8840 in assay [1] (setting [5]) and 9580 in assay [1] (setting [6]). Moreover, the values for the z-score in assay [2] (setting [7]) and in assay [2] (setting [8]) were -0.208 (inactive) and -0.128, respectively.

Turning to `CC(NCc1ccc(OCc2cccc(F)c2)cc1)C(N)=O` (stereo not given), the fold change in assay [1] (setting [3]) was 0.935 (inactive); in assay [1] (setting [4]), 1.08. Besides, the cell count in assay [1] (setting [5]) is 7820; in assay [1] (setting [6]), 8360. Besides, the z-score in assay [2] (setting [7]) was -0.428 (inactive); in assay [2] (setting [8]) it was 0.667.

`CC(C)n1c(C=CC(O)CC(O)CC(=O)O)c(-c2ccc(F)cc2)c2ccccc21` (stereo not given): the fold change in assay [1] (setting [3]) is 1.12 (inactive); in assay [1] (setting [4]), 0.928. Also, the figures for the cell count in assay [1] (setting [5]) and in assay [1] (setting [6]) were 1580 and 1410, respectively. In addition, the z-score in assay [2] (setting [7]) is 0.699 (inactive); in assay [2] (setting [8]), -1.97.

`CCOC(=O)C(CCc1ccccc1)NC(C)C(=O)N1Cc2cc(OC)c(OC)cc2CC1C(=O)O` (stereo not given): the fold change in assay [1] (setting [3]) is 0.97 (inactive); in assay [1] (setting [4]) it was 0.414. Further, the cell count in assay [1] (setting [5]) came to 7830; in assay [1] (setting [6]) it was 8070. Further, the z-score in assay [2] (setting [7]) was -0.293 (inactive); in assay [2] (setting [8]), -0.111.
